The record followed here is PubChem BioAssay AID1159606 (Sanford-Burnham Center for Chemical Genomics, 2016).

The whole screen tested about 360,000 compounds, of which about 7,300 (2%) were called active. For the sample, actives were picked, then their nearest neighbours and some compounds at random. A number with no mark means an inactive call. Rule as the data show it: active = inhibition above about 50%; inactive = the rest.

A short description of the experiment: blockers of TWEAK-induced Fn14 reporter activity – luciferase reporter cells, uHTS, primary screen (AID 1159606). Conditions: TWEAK-stimulated Fn14 reporter cells, luciferase luminescence, 8 h; at 10 µM; hits give high values. (In a reporter assay the amount or activity of a reporter protein is the signal.)
With `CCc1c(C)nc(SCC(=O)NC2CCCC2)[nH]c1=O`, the inhibition is 15.7%.

In the case of `COC1=CC(=O)OC(C)(c2ccccc2)C1` (configuration not stated), the inhibition is 20.1%.

Consider `Cc1ccc(Nc2nc(-c3ccc(O)cc3O)cs2)nc1`, for which the inhibition is -37.9%. Consider `O=S(=O)(c1ccc(F)cc1)N1CCN=C1SCc1cccc(F)c1`, for which the inhibition is -11.2%.

Consider `COc1ccc(C(=O)NC(C)c2nccs2)cc1OC1CCN(C(C)C)CC1` (configuration not stated), for which the inhibition was -14.2%. As for `CCCc1nc2c3ccccc3ccn2c1Cc1ccccc1C(F)(F)F`, the figure is 8.3%; as for `O=C(Nc1ccncc1)c1c(F)cccc1F`, 66.7% (active). As for `COCc1c(N)c(C)nc(Cl)c1C#N`, the figure is 12.4%. As to `CCc1ccc2c(c1)C1(NN=C(c3ccccc3)S1)C(=O)N2` (configuration not stated), the inhibition is 87.5% (active). As for `COC(c1ccccc1)(c1ccccc1)C(Oc1nc(C)cc(C)n1)C(=O)O` (configuration not stated), the figure is 1.41%; as for `N#Cc1ccccc1NC(=O)c1ccc2c(c1)OCO2`, -17.5%. Then `Cc1cccc2sc(N(CCCN(C)C)C(=O)CCS(=O)(=O)c3ccccc3)nc12`, with 61.9% (active).

`N/C(=N\OC(=O)Cc1ccc([N+](=O)[O-])cc1)c1ccccn1`: the inhibition is 69.1% (active). For the molecule `O=C(Nc1ccc2c(c1)OCCO2)C1CCCC1`, the inhibition was 92.4% (active). Then `Cc1ccc(S(=O)(=O)N2CCN(C(=O)c3ccccc3-c3nc4ccccc4s3)CC2)c(C)c1`, with -40.8%. For `COc1cc(OC)c2c(-c3cccc(-c4cccc(N)c4)c3)cc(=O)oc2c1`, the inhibition is 54.3% (active). Then `COc1cc(C(=O)OCC(=O)N(CC(C)C)C2CCS(=O)(=O)C2)ccc1OCC(C)C` (configuration not stated), with -5.97%. Then `O=C(NCC1CCCO1)c1cc2c([nH]c3ccccc32)c(-c2ccc(F)cc2)n1` (configuration not stated), with 51% (active); and `Clc1cccc(Cc2c(-c3cccc(Cl)c3)nc3ccc(Cl)cn23)c1`, with -8.97%. As for `O=C1OC(Oc2ccc(Br)cc2)(c2ccccc2)c2ccccc21` (configuration not stated), the figure is 7.48%; as for `CNC[C@H]1OCc2cnnn2CCCC(=O)N([C@H](C)CO)C[C@@H]1C`, -13.2%; as for `COc1ccc(COC(=O)c2n[nH]c3ccccc23)cc1F`, -8.86%. `CCOC(=O)CCP(=O)(O)C(O)(c1ccccc1)c1ccccc1`: the inhibition was -6.25%. As for `CCOc1cc(/C=C(/C#N)c2ccc(Cl)cc2)cc(Cl)c1OCC(=O)O`, the figure is 83.5% (active); as for `O=C(COc1ccc(S(=O)(=O)NCCc2ccccc2)cc1)N1CCCC1`, 11.6%.

In the case of `COc1ccc(Sc2ccc(NC(=O)c3cccc(Cl)c3)cc2C#N)cc1`, the inhibition was 26.3%. As for `O=C(NCCOc1ccccc1)c1ccccc1F`, the figure is 30.7%; as for `COC(=O)c1cc(NC(=O)Cc2ccccc2[N+](=O)[O-])ccc1Cl`, -1.56%; as for `O=C(Nc1ccc(Cl)cc1)/C(=C1\CCCN1)[N+](=O)[O-]`, -36.6%.

As to `O=C(Nc1ccc(S(=O)(=O)N2CCCCCC2)cc1)c1c(F)cccc1F`, the inhibition was 2.17%. Then `CCN(CC)c1ncnc2c1ncn2[C@H]1CN(Cc2cccs2)C[C@@H](CO)O1`, with -23.3%. As for `CC(Nc1nc(N2CCCC2)nc2ccccc12)c1ccccc1` (configuration not stated), the figure is -2.01%; as for `O=C(O)c1ccc2c(c1)C(=O)N(c1ccc(/C=C/C(=O)c3ccccc3)cc1)C2=O`, 75.5% (active). Then `CN(Cc1cn(Cc2ccc(C(F)(F)F)cc2)nn1)C1CN(Cc2cn(Cc3ccc(C(F)(F)F)cc3)nn2)S(=O)(=O)C1` (configuration not stated), with 33.8%; and `Cc1cn(C2C=CC(CO)O2)c(=O)[nH]c1=O` (configuration not stated), with -1%. Regarding `Cc1cc(=O)c2ccc(NC(=O)c3ccccc3)cc2[nH]1`, the inhibition was -10.3%. With `Cc1cc(=O)oc(C)c1C(=O)Nc1cnc2ccccc2c1`, the inhibition is 1.75%. Then `COc1ccc(OC)c(C(=O)c2coc3ccc(OC)cc23)c1`, with 67.6% (active); and `COc1ccc(NC(=O)C(Br)C(C)C)cc1` (configuration not stated), with -6.35%; and `FC(F)(F)Oc1ccc(-c2cn3cccnc3n2)cc1`, with -15.1%. As for `O=C(COC(=O)/C=C/c1ccc(Cl)cc1)NC1CCS(=O)(=O)C1` (configuration not stated), the figure is -27.7%; as for `CC(C)Oc1ccc(/C=C(\NC(=O)/C=C/c2ccco2)C(=O)NCCc2nc3ccccc3[nH]2)cc1`, 13.7%; as for `O=C(Nc1cccc(Cl)c1)Nc1ccccc1NS(=O)(=O)c1cccs1`, 10.4%.

As for `O=c1c2ccccc2c(-c2ccc(F)cc2)nn1-c1ccc(C(F)(F)F)cc1`, the inhibition was -4.84%. On to `C=CCSc1nnc2c(n1)-c1cccc3cccc-2c13`, for which the inhibition was -43.7%. As for `Clc1ccc(Cn2ncc3c(NCc4cccnc4)ncnc32)cc1`, the figure is 31.4%; as for `COc1ccc(-c2ccc3[nH]c4c(c3c2)CCN2C[C@H]3[C@H](C)ON(C)[C@H]3C[C@@H]42)cc1`, 76.2% (active).

Turning to `CC(Nc1nc(C(F)(F)F)nc2ccccc12)c1cccs1` (configuration not stated), the inhibition was 60.9% (active). As for `O=C(c1ccc(Oc2ccc(Cl)cc2)c([N+](=O)[O-])c1)N1CCCC1`, the figure is -4.37%.

Consider `CC(C)Cn1c(SCC(=O)Nc2ccc(Cl)cc2F)nc(O)cc1=O`, for which the inhibition is 0.05%. As for `COc1cc(C(=O)Nn2c(O)c(C3=c4ccccc4=NC3=O)sc2=S)ccc1O`, the figure is 4.56%. Then `Cc1ccccc1NC(=O)NC1(C(=O)N2CCCC2)CCCCC1`, with -3.42%; and `O=C(Cc1ccccc1)Nc1ccc(NC(=O)c2cccnc2)cc1`, with 2.31%; and `COc1ccc(C2CC(=O)C=C(NCC3CCCO3)C2)cc1` (configuration not stated), with -25.7%.

Take `CCOC(=O)c1sc(NC(=O)c2sc(C)nc2C)nc1C`: the inhibition is -39.5%. Then `O=C(NC1CCCCC1)n1c(=O)oc2cc(S(=O)(=O)N3CCCCC3)ccc21`, with -2.85%; and `Cc1ccc(-n2nc3cc(C)c(NC(=O)c4cccnc4)cc3n2)cc1`, with 8.31%; and `O=[N+]([O-])c1c(NCCO)cc(Sc2nc3ccccc3s2)c2nonc12`, with 9.76%. As for `Nc1ccccc1/C=N\N=C/c1ccccc1N`, the figure is -29.4%. As for `CC1COc2ccccc2N1C(=O)c1ccc(F)cc1` (configuration not stated), the figure is 0.29%; as for `CC(C)C[C@@H](N)c1nnc(SCC(=O)c2ccc(Cl)cc2)o1`, 58.5% (active).

With `COc1cc(C(O)c2nc(-c3cccc(C(=O)O)c3)cs2)ccc1F` (configuration not stated), the inhibition was -19.5%. Then `Oc1c(Br)cccc1/C=N/Nc1c(F)c(F)c(F)c(F)c1F`, with 71.5% (active); and `COC(=O)CCCCC1=CCC2C(=O)C=C(O)C2C1` (configuration not stated), with -0.75%. On to `CNc1cncc(-c2ccc(NS(C)(=O)=O)cc2)n1`, for which the inhibition is 34.6%. For `C(=C\c1ccccc1)/CSc1nnc(-c2cccnc2)n1Cc1ccco1`, the inhibition was -6.4%. As to `CC(C)Sc1ncnc2c1cnn2-c1ccccc1`, the inhibition was 15.4%. Consider `Cc1ccc(S(=O)(=O)c2nc(NCCCn3ccnc3)sc2Cl)cc1`, for which the inhibition was 80.5% (active). Turning to `Brc1ccc2nc(-c3ccccc3)c(Cc3ccccc3)n2c1`, the inhibition is -30.1%. Then `COc1ccc(NC(=S)SC)cc1OC`, with 68.3% (active); and `O=C(CN1CCN(c2ccccc2F)CC1)c1ccc2c(c1)OCO2`, with -7.75%; and `C[C@H](CO)N1C[C@H](C)[C@H](CN(C)C(=O)Nc2ccc(C(F)(F)F)cc2)Oc2c(NC(=O)c3ccncc3)cccc2C1=O`, with 7.86%. As for `Cc1ccccc1OCC(=O)Nc1ccc(N2CCN(C(=O)C(C)C)CC2)c(Cl)c1`, the figure is 70.6% (active); as for `CCN(CC)CCOc1ccc2c(c1)C(=NNC(=O)c1ccccn1)c1cc(OCCN(CC)CC)ccc1-2`, -85.7%. As for `O=C1CC[C@@H](C(=O)N2CSC[C@@H]2C(=O)Nc2ccc(C(F)(F)F)cc2)N1`, the figure is 22.5%.

On to `CCOC(=O)/C(=N\Nc1ccccc1[N+](=O)[O-])c1csc(Nc2ccccc2)n1`, for which the inhibition is 8.54%.

For the molecule `CSc1nnc(CNC(=O)c2ccccc2)n1-c1ccc(F)cc1`, the inhibition was 23.6%. As for `Cc1oc2cc([N+](=O)[O-])c(O)c([N+](=O)[O-])c2c1C(=O)c1ccc(Br)cc1`, the figure is 20%; as for `COC(=O)C1NN=C(C(=O)c2ccc(Br)cc2)C1c1cccc(Br)c1` (configuration not stated), 48.4%; as for `CC(=O)c1ccc(S(=O)(=O)N2CCN(C(=O)/C=C/c3ccc4ccccc4n3)CC2)cc1`, 6.75%. With `O=C(NCCc1ccccn1)c1ccc(COc2ccccc2)o1`, the inhibition was -2.18%. As for `COc1ccc(CC(=O)Nc2nc(-c3ccc(F)c(F)c3)cs2)cc1OC`, the inhibition is 59% (active). As for `CCC1OC(C2CC2)CC2=C1C(=O)OC(C)(C)O2` (configuration not stated), the figure is 6.62%; as for `N#CCC(=O)Nc1ccc(C(=O)OCC(=O)Nc2sc3c(c2C#N)CCCC3)cc1`, -31.7%. `COc1cc(OC)cc(C2=Cc3ccccc3C(CC(=O)c3ccco3)N2c2ccc(-c3cnc(OC)nc3)cc2)c1` (configuration not stated): the inhibition is 16.7%. Then `O=c1[nH]c(/C=C/c2cccc(Br)c2)nc2ccccc12`, with -14.4%. As for `Cn1c(=O)c2c(nc(SCCNS(=O)(=O)c3ccccc3)n2C)n(C)c1=O`, the figure is 3.41%; as for `O=[N+]([O-])c1ccccc1/C=N/n1c(COc2ccccc2)n[nH]c1=S`, 17.8%. Consider `COc1ccc(C2(C)ON(c3ccccc3C(F)(F)F)C2=O)cc1` (configuration not stated), for which the inhibition was -8.35%.

Consider `Cc1cc(C)cc(NC(=S)NCCc2c[nH]c3ccccc23)c1`, for which the inhibition was 7.03%. Consider `Cn1cnc2c1c(=O)n(Cc1c(Cl)cccc1Cl)c(=O)n2C`, for which the inhibition is -7.11%. For `O=S(=O)(Nc1ccc(OC(F)(F)F)cc1)c1cccc2nonc12`, the inhibition is -6.65%. Then `Fc1ccc2[nH]c3c(N4CCSCC4)ncnc3c2c1`, with 77.1% (active). As for `Cc1cc(Br)ccc1NC(=O)c1cnc(N2CCN(c3ccccn3)CC2)c2ccccc12`, the figure is 80.5% (active).

Take `CC(=O)Nc1cccc(-c2cc(NC=O)c3ncc(-c4ccc(F)c(Cl)c4)n3c2)c1`: the inhibition is 82.2% (active). Then `O=C(CSc1cccc2cccnc12)N/N=C/c1cccnc1`, with 73.4% (active); and `Cc1ccc(S(=O)(=O)CCC(=O)Nc2nnc(CC(C)C)s2)cc1`, with -1.46%.

The term inhibition denotes the change of the read-out against control, counted positive when it falls.
